# Bioassay records: PubChem, National Center for Advancing Translational Sciences (NCATS)
# This is a sample that favours compounds with a hit; in the whole collection about 11% have one here.
# PNC assembly inh: perinucleolar compartment assembly inhibition | PC3M PTB-GFP, PNC prevalence imaging, 16 h; hits give low values | activity change (PNC), negative = inhibition, % at 10 µM | 140,000 tested, 3.1% active | AID 2417;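 active = readout at or below -70, meaning at least 70% loss of cells showing the perinucleolar compartment, a nuclear body marking cancer cells; inconclusive = readout between -30 and a set limit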;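 also: plate controls were DMSO wells for no effect and camptothecin positive control wells for full effect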
#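 Compounds are pinned in duplicate onto adhered PC3M cells stably expressing GFP-tagged PTB and incubated 16 h at 37 C. Cells are then fixed, nuclei stained with Hoechst, and PNC-positive cells counted.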
# ALDH1A1 block: inhibitors of human aldehyde dehydrogenase 1A1. Purified ALDH1A1, NADH fluorescence, propionaldehyde substrate. 220,000 tested, 7.3% active. Potency, µM (series often up to 75.3 µM), without a hit: top-dose activity, negative = inhibition, hits mostly inhibitors. P00352. AID 1030;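 also: potency is read from the fitted curve at half-maximal effect; plate controls were no enzyme wells and a reference inhibitor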
# JMJD2E inh: inhibitors of human JMJD2E histone demethylase; JMJD2E catalytic domain, FDH-coupled NADH fluorescence (FDH is formaldehyde dehydrogenase); 230,000 tested, 1.6% active; Potency, µM (top dose mostly 57.1 µM), without a hit: top-dose activity change, negative = inhibition, usual class: inhibitors;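 also: potency is read from the fitted curve at half-maximal effect; 0% = wells with enzyme and -100% = buffer wells without enzyme; nearly all actives have a fitted effect of over 50% in size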
# Target sequence (B2RXH2 1-337 limits assumed): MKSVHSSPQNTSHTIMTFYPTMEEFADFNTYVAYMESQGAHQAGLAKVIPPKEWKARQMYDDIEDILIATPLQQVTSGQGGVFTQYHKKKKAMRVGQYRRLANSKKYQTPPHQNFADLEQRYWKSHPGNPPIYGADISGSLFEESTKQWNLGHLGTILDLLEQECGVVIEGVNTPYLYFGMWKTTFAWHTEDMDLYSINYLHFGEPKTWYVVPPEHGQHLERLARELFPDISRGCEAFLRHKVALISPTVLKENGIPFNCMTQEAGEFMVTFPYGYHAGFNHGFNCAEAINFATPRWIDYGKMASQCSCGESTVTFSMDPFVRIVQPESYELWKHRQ
# HPGD inh: blocks human HPGD enzyme activity | P15428 | purified HPGD, NADH fluorescence kinetic, PGE2 substrate | Potency, µM, for inactives: at the top dose activity change, negative = inhibition, actives largely listed as inhibitors | 150,000 tested, 4.3% active; also: potency is read from the fitted curve at half-maximal effect
# Target sequence (P15428 whole entry, looked up): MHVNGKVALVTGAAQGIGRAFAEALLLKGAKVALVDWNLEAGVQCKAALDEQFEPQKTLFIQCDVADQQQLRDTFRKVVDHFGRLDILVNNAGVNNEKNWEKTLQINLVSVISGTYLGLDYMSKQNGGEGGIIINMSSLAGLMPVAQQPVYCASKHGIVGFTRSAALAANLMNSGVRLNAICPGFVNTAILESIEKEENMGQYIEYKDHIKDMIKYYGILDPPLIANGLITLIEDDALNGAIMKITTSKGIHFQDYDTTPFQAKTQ
#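 20 nM HPGD preincubated 15 min at room temperature with compound in 50 mM Tris-HCl pH 8, 0.01% Tween 20. Started with 1 mM NAD+ and 30 uM prostaglandin E2; NADH fluorescence (360/450 nm) read 5 times over 30-s intervals, last minus first.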
# * hit, by the source's call; ? = inconclusive; · = no result given; [ ] = dose if it differs, or a comment. Unless noted, calls follow the shape of the dose curve; as a rule, active = well fitted inhibition curve with a large enough effect (not every such curve was filed as active); inconclusive = small, poorly fitted or top-dose-only effect, or another doubt; inactive = no such curve, though single readings can be large or run the other way. Unless noted, % is scaled to controls: 0 for no effect and ±100 for the full control effect.
SMILES,PNC assembly inh,ALDH1A1 block,JMJD2E inh,HPGD inh
CCOC(=O)C1=C(c2ccccc2)NC(=O)NC1c1ccc(N(C)C)cc1 (stereo unspecified),-100.0*,14.1µM*,0.3%,-8.4%
CC(NS(=O)(=O)c1ccc(CCC(=O)N2CCN(C)CC2)cc1)c1ccccc1 (stereo unspecified),-81.7*,7.6%,0.1%,-0.8%
COc1ccc(NS(=O)(=O)c2ccc(SC)cc2)cc1,24.7,0.159µM*,2.8%,-19.4%
Cc1ccccc1C(=O)NCc1nnc(SCC(=O)N2c3ccccc3Sc3ccccc32)n1C,-0.4,25.1µM*,4.7%,-4.8%
CC1(C)CC(=O)C=C(N2CCN(C3=CC(=O)CC(C)(C)C3)CC2)C1,?,20µM*,6.0%,-10.9%
Cn1[nH]c(C(F)(F)F)cc1=O,·,10.6%,-6.1%,·
O=C(C1c2ccccc2Oc2ccccc21)N1CCN(c2ccc(Cl)cc2)CC1,-88.6*,-0.7%,-2.3%,-13.7%
N=c1ccn2c(n1)O[C@H]1[C@@H](O)[C@@H](CO)O[C@H]12,·,-4.1%,6.5%,4.8%
COc1ccc(NS(=O)(=O)c2ccc(N3CCOCC3)c(NC(=O)c3ccc(OC)cc3)c2)cc1,?,9.3%,?,-6.4%
COc1ccc(/C=C2\SC(=O)N=C2N)cc1,-104.5*,-3.3%,0.1%,-20.1%
O=C(/C=C/c1ccc(O)cc1)c1ccc(NC2=C(N3CCCCC3)C(=O)c3ccccc3C2=O)cc1,17.9,8.91µM*,17.8µM*,-15.4%
Cc1ccc(-c2cc(=O)c3ccccc3[nH]2)cc1,27.2,-5.9%[120 µM],-1.1%,?
CCCC/C(=N\NC(=O)c1ccc(Br)o1)c1ccccc1,-113.8*,-2.8%,21.0%,-3.3%
NCCC[C@@H](CC(=O)N[C@@H]1CCCC[C@H]1C(=O)N[C@H](CC(=O)N[C@@H](CCC(=O)O)CC(=O)O)Cc1ccccc1)NC(=O)C[C@H](CO)NC(=O)[C@@H]1CNCC[C@H]1N,·,-7.5%,-2.6%,-5.8%
Cc1cccc(NC(=S)NCC23C=CC(O2)C2C(=O)N(c4ccc(Cl)cc4)C(=O)C23)c1 (stereo unspecified),39.7,1.41µM*,5.9%,-27.2%
Cc1ccc(C(=O)NC(=O)CSc2ncccc2C(=O)O)cc1,·,?,-0.5%,·
Cc1ccc(Nc2nc(N)nc(CN3CCN(Cc4ccc5c(c4)OCO5)CC3)n2)cc1C,·,7.94µM*,4.6%,·
Cc1cc(C=C2C(=O)c3ccccc3C2=O)c(C)n1-c1ccc(C(=O)O)cc1,·,5.62µM*,-2.3%,·
Cc1ccccc1NC(=O)CSCC(=O)Nc1ccccc1C,-27.7,-1.4%,4.9%,17.8µM*
Cc1ccc(C)[n+](CC(=O)c2ccc(-c3ccccc3)cc2)c1,·,-9.0%,?,·
CC(C)C(NC(=O)C(Cc1ccccc1)NC(=O)OCc1ccccc1)C(=O)O (stereo unspecified),·,10.4%,-13.9%,·
O=C1Nc2ccccc2[C@]1(O)Cc1ccccn1,·,10.4%[13.5 µM],·,1.9%
COc1ccc(C2OC(=O)Cc3cc(OC)c(OC)cc32)cc1 (stereo unspecified),·,7.3%,5.6%,·
c1ccc(-c2nnsc2Sc2ccccn2)cc1,·,?,-1.4%,·
CCOc1ccc(N2C(=O)c3cccnc3C2Nc2ccc(Cl)cc2)cc1 (stereo unspecified),107.3,-14.9%,3.4%,-1.4%
SMILES,PNC assembly inh,ALDH1A1 block,JMJD2E inh,HPGD inh
C#CCn1c(S(=O)(=O)Cc2ccccc2Cl)nc(-c2ccccc2)c1-c1ccccc1,-18.9,4.7%,-10.9%,1.2%
Cn1c(=O)n(C)c2cc(NS(=O)(=O)c3ccc(C(C)(C)C)cc3)ccc21,·,0.562µM*,9.2%,·
Cc1nn(-c2cc(N3CCNCC3)ccc2[N+](=O)[O-])c(=O)c2ccccc12,-97.0*,?,2.4%,-8.2%
COc1ccc(/C=N/NC(=O)COc2ccc(Cl)cc2Cl)cc1Cn1nc(C)cc1C,?,7.6%,1.8%,-7.4%
O=C(CSc1n[nH]c(=O)[nH]c1=O)N/N=C/c1ccccc1,-24.6,-5.7%,10.6%,-18.3%
COc1ccc(OC)c(-n2nnnc2SCC(=O)O)c1,31.5,-1.9%,0.7%,-14.7%
CCC1=C2CC[C@H]3C(=O)NC(=O)[C@H]3[C@H]2[C@@]2(C)C(=NCCc3c[nH]c4ccccc34)OC(=O)N2C1=O,·,-5.0%,-5.3%,-4.9%
CCC1(CC)NC(=O)N(CC(=O)Nc2ccc(S(=O)(=O)N3CCOCC3)cc2)C1=O,·,?,6.9%,·
Cc1ccc(NC(=O)COC(=O)C2CC2)c(Br)c1,-19.6,6.6%,2.9%,17.8µM*
Cc1noc(C)c1CSc1ccccc1C(=O)N1CCN(c2ccccc2)CC1,-100.0*,?,5.3%,-13.8%
O=C1N/C(=N/Nc2ccccc2)S/C1=C\c1ccccc1,26.9,5.62µM*,8.8%,10µM*
COc1cc2c(cc1OC)CN(CC(=O)NC(=O)NCc1ccccc1)CC2,·,28.2µM*,?,·
COc1ccc(Oc2ncc3nc(C)c(=O)n(-c4ccc(OC)cc4)c3n2)cc1,·,?,·,-21.6%
Cn1c(=O)c2[nH]c(COCc3nc4c([nH]3)c(=O)n(C)c(=O)n4C)nc2n(C)c1=O,·,10.1%[13.5 µM],·,-5.2%
O=C1CC(NCCC2=CCCCC2)C(=O)N1c1cccc(Cl)c1Cl (stereo unspecified),-12.3,5.62µM*,-1.1%,-14.8%
Cc1cccc(NC(=O)CSc2ccc(-c3ccco3)nn2)c1C,4.0,23.8µM*,?,-16.5%
CN(C)Cc1ccccc1-c1cc(Nc2ccccc2)ncn1,·,2.3%,0.7%,-3.3%
O=C1CC(c2ccccc2)CCc2sccc2N1 (stereo unspecified),12.0,-3.9%,3.3%,25.1µM*
C=C(C#N)C(=O)OCC,·,8.91µM*,·,-6.0%
O=C(NC(Nc1nc2ccc([N+](=O)[O-])cc2s1)(C(F)(F)F)C(F)(F)F)c1cccnc1,-16.9,?,-2.6%,-23.0%
CCN(CC)c1ccc(C=NCCc2ccc(S(N)(=O)=O)cc2)cc1,·,0.126µM*,-7.5%,·
COc1ccccc1/C=C/CN1CCCC(CO)(Cc2cccc(Cl)c2)C1 (stereo unspecified),·,?,-10.5%,·
COc1ccc(N(CC(=O)Nc2cc([N+](=O)[O-])ccc2C)S(C)(=O)=O)cc1OC,·,·,1.5%,·
CC(=O)Nc1ccc(S(=O)(=O)NCC(=O)OCC(=O)N2CCCc3ccccc32)cc1,-99.5*,-7.5%,-4.9%,-0.4%
CCCn1c(C)nc2c(NCCCN(C)C)nc(C)nc21,·,13.8%,15.2%,-12.5%
SMILES,PNC assembly inh,ALDH1A1 block,JMJD2E inh,HPGD inh
O=C(/C=C/c1ccco1)c1ccc(NC(=O)C23CC4CC(CC(C4)C2)C3)cc1,44.0,25.1µM*,31.6µM*,?
CC(C)(C)NC[C@@H](O)COc1nsnc1N1CCOCC1,·,7.0%,2.1%,-11.8%
O=C(/C=C/c1ccco1)NC(=S)Nc1cccc([N+](=O)[O-])c1,?,-0.1%,-4.6%,17.8µM*
Cc1cc(C)c(C(=O)COc2cccnc2[N+](=O)[O-])cc1C,20.8,1.58µM*,-14.1%,-19.4%
Cc1c(C(=O)C(=O)NCCCn2ccnc2)c2ccccc2n1C,·,2.7%,-6.6%,·
Cc1cc(C(F)(F)F)c(C#N)c(SCC(=O)Nc2nc3ccccc3s2)n1,24.0,-1.5%,4.2%,-22.5%
O=C(O)CCCc1ccc2ccc3ccccc3c2c1,·,3.3%[13.5 µM],·,-10.6%
NCCC1CCCC(CCN)N1 (stereo unspecified),·,5.7%,-5.8%,4.2%
CCn1cc(C(=O)O)c(=O)c2cnc(N3CCN(C(=S)NC(=O)c4ccccc4Cl)CC3)nc21,·,-9.8%,-12.0%,·
CC(Cl)C(=O)NC(=O)NC12CC3CC(CC(C3)C1)C2 (stereo unspecified),30.1,1.6%,1.9%,·
Cc1nc2cc(N3CCN(C)CC3)c(NC(=O)Cc3ccccc3)cc2c(=O)n1Cc1ccccc1,44.4,17.8µM*,?,·
CCN(C(=O)COC(=O)/C=C/c1cccc([N+](=O)[O-])c1)c1ccccc1,·,14.1µM*,2.7%,·
OCC(CO)(CO)N=Cc1cc(Br)ccc1O,8.6,9.7%,-17.0%,-6.5%
